Bioassay records deposited in PubChem by several laboratories.
Sampled rows, rich in hits. Any-hit rate of the full collection: about 3%.
MITF TRPM1 inh = inhibitors of MITF-dependent TRPM1 promoter reporter, primary screen, cell-based, SK-MEL-5, single point, luciferase. SK-MEL-5 TRPM1 promoter luciferase, 24 h. inhibition, % at 12.5 µM. hit rate 0.83% among 330,000. AID 488899, 2010;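 active means mean inhibition across replicates of 60% or more, whatever share of single replicates reaches that level; inconclusive means some that reach 60%, reason not given; inactive means mean inhibition across replicates below 60%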
EBV LMP1 NFkB = EBV LMP1-driven NF-kappaB luciferase reporter inhibitors, primary screen, cell-based, luminescence, single point. AID 504558, 2011. inhibition, % at 12.5 µM. LMP1-induced NF-kappaB luciferase reporter cells. hit rate 0.69% among 350,000; in the data active means inhibition above about 41%; inconclusive means no clear call, values can overlap the other calls
TROY signal inh = inhibitors of TROY-driven NF-kB signaling, primary screen, Q293 LMP1-TROYcd cells, NF-kB luciferase, uHTS | Q293 LMP1-TROYcd NF-kB luciferase reporter, 4 h | inhibition, % at 10 µM | hit rate 0.98% among 360,000;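 active means compounds whose plate-normalised and pattern-corrected inhibition of the luciferase reporter signal at the single screening dose is 50% or more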
MITF TRPM1 HTS = activators of MITF-driven TRPM1 promoter reporter, primary screen, cell-based, SK-MEL-5, luciferase, single point; SK-MEL-5 TRPM1-promoter luciferase, 24 h; % of positive control, neutral wells = 0; activation, % at 12.5 µM; hit rate 0.75% among 300,000;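 active means mean activation of at least 80% with every replicate also reaching 80%; inconclusive means mean reaches 80% but some replicate falls short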
LGR2 inh = inhibitors of bursicon-induced LGR2 CRE-luciferase signal, primary screen, cell-based, HEK293, CRE-luciferase reporter, bursicon stimulation. hit rate 0.35% among 380,000. Drosophila bursicon receptor LGR2 (rickets). inhibition, % at 9.99 µM. bursicon-stimulated, 4 h. AID 720647, 2013;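 active means drop in luminescence signal, shown as inhibition above about 50% in the replicate tests, limit read from the data, passing the limit was not always enough; inconclusive means probably only some replicates passing the limit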;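 further: agonist challenge used bursicon conditioned medium at about half maximal strength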
TWEAK Fn14 block = inhibitors of TWEAK-Fn14 signaling, primary screen, luciferase reporter cells, uHTS | TWEAK-stimulated Fn14 reporter cells, luciferase luminescence, 8 h | inhibition, % at 10 µM | hit rate 2% among 360,000; in the data active means inhibition above about 50%
A number is an active result; n = inactive; u = inconclusive; x = no result given.

SMILES | MITF TRPM1 inh | EBV LMP1 NFkB | TROY signal inh | MITF TRPM1 HTS | LGR2 inh | TWEAK Fn14 block
CN1CCN(C2Cc3ccccc3Sc3cc(C(F)(F)F)ccc32)CC1 (stereo unspecified) | x | x | x | x | n | x
CCOC(=O)C(C)CC(C)C(=O)N1CCOCCOCCN(C(=O)C(C)CC(C)C(=O)OCC)CCOCC1 (stereo unspecified) | n | n | n | x | x | n
Fc1ccc2cc(-c3ccccc3)ncc2c1 | n | n | n | 92 | n | n
O=C(Nc1ccc(Br)cn1)c1ccc2nccnc2c1 | n | n | n | n | n | n
CC(=O)c1ccc(NS(=O)(=O)Cc2ccc(Cl)cc2)cc1 | n | n | 63 | n | x | n
COc1ccc(NC(=O)Nc2ccc3c(c2)C(=O)N([C@@H](C)CO)C[C@@H](C)[C@@H](CN(C)Cc2ccc(C(=O)O)cc2)OCCCC[C@@H](C)O3)cc1 | x | x | x | x | n | x
C[C@]12CC[C@H]3[C@@H](CCC4=CC(=O)CC[C@@]43C)[C@@H]1CC[C@@H]2C(=O)CO | n | 66 | n | n | x | n
CC(C)NC(=O)N(C)C[C@@H]1OCCCC[C@@H](C)Oc2ccc(N(C)C)cc2C(=O)N([C@@H](C)CO)C[C@@H]1C | x | x | x | x | n | x
CCCCS(=O)(=O)/C=C\C=C/S(=O)(=O)CCCC | 104 | 92 | n | n | x | 79
COC(=O)[C@H]1[C@H](CO)[C@H]2Cn3c(ccc(-c4ccncc4)c3=O)[C@H]2N1Cc1ccccc1F | x | x | x | x | n | x
COCC(=O)Nc1ccc2c(c1)C(=O)N(C)[C@@H]1CC[C@H](CC(=O)Nc3cn(C)nc3C)O[C@H]1CO2 | x | x | x | x | n | x
O=C(/C=C/c1ccccc1)c1ccccn1 | n | n | n | n | n | n
Cc1ccccc1N(C(=O)c1snc(C(N)=O)c1N)C(C(=O)NC1CCCCC1)c1ccc(O)cc1 (stereo unspecified) | n | 41 | n | n | n | n
C[C@H](CO)N1C[C@H](C)[C@@H](CN(C)Cc2ccc3c(c2)OCO3)Oc2ccc(NC(=O)CCC(F)(F)F)cc2CC1=O | x | x | x | x | n | x
c1ccc2c(c1)ccn1c(Cc3ccsc3)c(C3CCCCC3)nc21 | x | x | n | x | n | n
CCC(=O)Nc1nc(-c2ccc3c(c2)CC(C)N3S(C)(=O)=O)cs1 (stereo unspecified) | n | n | n | n | n | n
Cc1ccc(C(=O)N2CCc3ccccc32)cc1NC(=O)c1ccco1 | n | n | n | n | n | 89.0
CCN(CC)C1CCN(C(=O)c2cc(COc3ccccc3SC)on2)C1 (stereo unspecified) | n | n | n | n | n | n
CC(=O)Nc1ccc(NC(=O)C(F)(F)F)cc1 | n | n | n | n | x | n
COCCNC(=O)C[C@@H]1CC[C@H]2[C@@H](COc3ccc(NC(=O)COC)cc3C(=O)N2C)O1 | x | x | x | x | n | x
COc1ccc2nc(NC(=O)c3cccc(OCc4c(C)noc4C)c3)sc2c1 | n | n | n | x | x | 51.9
C[C@H](CO)N1C[C@H](C)[C@H](CN(C)C(=O)Nc2cccc(F)c2)Oc2ncc(C3=CCCC3)cc2C1=O | x | x | x | x | n | x
COc1ccc(NC(=O)N(C)C[C@@H]2Oc3ccc(NS(=O)(=O)c4ccccc4)cc3CC(=O)N([C@H](C)CO)C[C@@H]2C)cc1 | x | x | x | x | n | x
C[C@@H]1CCCCO[C@@H](CN(C)Cc2ccncc2)[C@H](C)CN([C@H](C)CO)C(=O)c2cc(NC(=O)Nc3ccc4c(c3)OCO4)ccc2O1 | x | x | x | x | n | x
CCOC(=O)c1c(C)[nH]c(C(=O)COC(=O)c2cccnc2Cl)c1C | n | n | n | 82.9 | n | n
SMILES | MITF TRPM1 inh | EBV LMP1 NFkB | TROY signal inh | MITF TRPM1 HTS | LGR2 inh | TWEAK Fn14 block
CN(C)c1cc(O)c(C(=S)Nc2ccccc2)c(N(C)C)c1 | n | n | n | x | x | n
Cn1ccnc1SCC(=O)Nc1cccc(C(F)(F)F)c1 | n | n | n | n | n | n
CC(C)(C)[S@](=O)N1Cc2cc(C(=O)N3CCOCC3)nc(-c3cccc(Br)c3)c2[C@@H]1CCO | x | x | x | x | n | x
N#CCCCC#Cc1ccc2c(c1)COc1c3ccccc3nn1-2 | n | n | 81 | n | 98 | 93
Cc1ccccc1-c1cc(C(=O)Nc2sc(C(=O)OC(C)C)c(C)c2C#N)c2ccccc2n1 | n | n | 58 | n | x | 62
COc1ccc(-c2cn(CC3CCCCC3)nn2)cc1 | n | n | n | 88 | n | n
C[C@@H]1CN([C@@H](C)CO)C(=O)c2cc(-c3ccncc3)cnc2O[C@H]1CN(C)Cc1ccc(F)cc1 | x | x | x | x | n | x
Cn1cccc1C(=O)OCC(=O)c1c[nH]c2ccccc12 | n | n | n | 112 | n | n
O=C(N[C@H]1CC[C@H](CCNC(=O)C2CCCC2)O[C@@H]1CO)c1ccccn1 | x | x | x | x | n | x
CCC(C)NC(=O)c1cc(-c2ccc(OC)cc2)on1 (stereo unspecified) | n | n | n | 101 | x | n
Cc1ccc(C(=O)NC2=NCCS2)cc1 | x | x | x | x | n | x
COc1ccc(OC)c(-c2nnc3n2N=C(c2ccc(OC)c(OC4CCOC4)c2)CS3)c1 (stereo unspecified) | 70.8 | n | n | n | n | n
O=S(=O)(c1ccc(OC(F)(F)F)cc1)N1CCC(O)(c2cccc(C(F)(F)F)c2)CC1 | n | n | 58 | n | n | n
CN(C)C(=O)c1ccc(-c2ccc3c(c2)[C@@H]2[C@@H](CCN2C(=O)c2ccc4c(c2)OCO4)[C@H](CO)N3)cc1 | x | x | x | x | n | x
CCCCn1c(NS(=O)(=O)c2ccc(C)cc2)c(S(=O)(=O)c2ccccc2)c2nc3ccccc3nc21 | n | n | 64 | n | n | n
O=C(O)c1[nH]c2ccc(Cl)cc2c1CC(=O)N1CCN(C(=O)c2ccco2)CC1 | n | n | n | n | x | n
C/C(=N\Nc1ccc([N+](=O)[O-])cc1)c1cccc(N)c1 | n | n | n | 107.6 | n | n
Cc1ccc(-c2nnc(SCC(=O)N/N=C/c3ccccc3C(=O)O)n2-c2ccc(C)cc2)cc1 | n | n | n | n | n | 92
CN(C)c1ccc(/C=C(\C#N)c2ccccn2)cc1 | 68 | 60 | 74 | n | 93 | 94
O=C1C(C=NCc2ccco2)=C(O)c2ccccc21 | n | n | 59 | n | x | n
C/C(=N/Nc1ccc(C(=O)O)cc1)c1ccc2c(c1)Nc1ccccc1S2 | n | n | n | n | n | n
C[C@@H]1CCCCO[C@H](CN(C)S(=O)(=O)c2cccs2)[C@H](C)CN([C@H](C)CO)C(=O)c2cc(NS(C)(=O)=O)ccc2O1 | x | x | x | x | n | x
